Only a selection was taken, and the strongest signals are over-represented in it overall.
Key:
Test in all cases: glycan array binding signal (z-score within array); higher = stronger binding
Settings in all cases: glycan notation: IUPAC condensed, linker removed
[1] = molecular target: GlcNAc(b1-2)[GlcNAc(b1-4)]Man(a1-3)[GlcNAc(b1-2)Man(a1-6)]Man(b1-4)GlcNAc(b1-4)GlcNAc
Procedure, shortened: (§1)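 Glycan array binding is given as a within-array Z-score, which can be read as non-binding when negative. The arrays, 3228 of them, came from the Consortium for Functional Glycomics database and were retained only where the protein sequence was available. Z-scores were averaged across arrays of the same protein sequence at different concentrations or buffers and across linkers.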

[2] = molecular target: GlcNAc(b1-2)[GlcNAc(b1-4)]Man(a1-3)[GlcNAc(b1-4)][GlcNAc(b1-2)[GlcNAc(b1-6)]Man(a1-6)]Man(b1-4)GlcNAc(b1-4)[Fuc(a1-6)]GlcNAc
Procedure, shortened: as §1

GlcNAc(b1-3)Gal = molecular target: GlcNAc(b1-3)Gal
Procedure, shortened: as §1

[3] = molecular target: GlcNAc(b1-3)Gal(b1-4)GlcNAc(b1-2)[GlcNAc(b1-3)Gal(b1-4)GlcNAc(b1-6)]Man(a1-6)[GlcNAc(b1-3)Gal(b1-4)GlcNAc(b1-2)Man(a1-3)]Man(b1-4)GlcNAc(b1-4)GlcNAc
Procedure, shortened: as §1

[4] = molecular target: GlcNAc(b1-3)Gal(b1-4)GlcNAc(b1-3)Gal(b1-4)GlcNAc(b1-2)Man(a1-3)[GlcNAc(b1-3)Gal(b1-4)GlcNAc(b1-3)Gal(b1-4)GlcNAc(b1-2)Man(a1-6)]Man(b1-4)GlcNAc(b1-4)GlcNAc
Procedure, shortened: as §1

[5] = molecular target: GlcNAc(b1-4)Gal(b1-4)GlcNAc
Procedure, shortened: as §1

[6] = molecular target: GlcNAc(b1-4)GlcNAc(b1-4)GlcNAc
Procedure, shortened: as §1

[7] = molecular target: GlcNAc(b1-6)Gal(b1-4)GlcNAc
Procedure, shortened: as §1

Man(a1-2)Man(a1-3)Man = molecular target: Man(a1-2)Man(a1-3)Man
Procedure, shortened: as §1

[8] = molecular target: Man(a1-2)Man(a1-6)[Man(a1-3)]Man(a1-6)[Man(a1-2)Man(a1-2)Man(a1-3)]Man
Procedure, shortened: as §1

[9] = molecular target: Man(a1-3)[Man(a1-6)]Man(a1-6)[Man(a1-3)]Man
Procedure, shortened: as §1

MurNAc(b1-4)GlcNAc = molecular target: MurNAc(b1-4)GlcNAc
Procedure, shortened: as §1

[10] = molecular target: Neu5Ac(a2-3)Gal(b1-4)GlcNAc(b1-2)[Neu5Ac(a2-3)Gal(b1-4)GlcNAc(b1-4)]Man(a1-3)[GlcNAc(b1-4)][Neu5Ac(a2-3)Gal(b1-4)GlcNAc(b1-4)Man(a1-6)]Man(b1-4)GlcNAc(b1-4)GlcNAc
Procedure, shortened: as §1

[11] = molecular target: Neu5Ac(a2-3)Gal(b1-4)GlcNAc(b1-2)[Neu5Ac(a2-3)Gal(b1-4)GlcNAc(b1-6)]Man(a1-6)[Neu5Ac(a2-3)Gal(b1-4)GlcNAc(b1-2)Man(a1-3)]Man(b1-4)GlcNAc(b1-4)GlcNAc
Procedure, shortened: as §1

[12] = molecular target: Neu5Ac(a2-3)Gal(b1-4)GlcNAc(b1-3)Gal(b1-4)GlcNAc(b1-3)Gal(b1-4)GlcNAc(b1-2)Man(a1-3)[Neu5Ac(a2-3)Gal(b1-4)GlcNAc(b1-3)Gal(b1-4)GlcNAc(b1-3)Gal(b1-4)GlcNAc(b1-2)Man(a1-6)]GalNAc
Procedure, shortened: as §1

[13] = molecular target: Neu5Ac(a2-3)Gal(b1-4)GlcNAc(b1-3)[Neu5Ac(a2-3)Gal(b1-4)GlcNAc(b1-6)]GalNAc
Procedure, shortened: as §1

[14] = molecular target: Neu5Ac(a2-3)Gal(b1-4)[Fuc(a1-3)]GlcNAc(b1-3)Gal(b1-4)[Fuc(a1-3)]GlcNAc(b1-3)Gal(b1-4)[Fuc(a1-3)]GlcNAc
Procedure, shortened: as §1

[15] = molecular target: Neu5Ac(a2-3)Gal(b1-4)[Fuc(a1-3)]GlcNAc(b1-3)GalNAc
Procedure, shortened: as §1

[16] = molecular target: Neu5Ac(a2-3)[GalNAc(b1-4)]Gal(b1-4)GlcNAc
Procedure, shortened: as §1

[17] = molecular target: Neu5Ac(a2-6)Gal(b1-4)GlcNAc(b1-2)Man(a1-6)[GlcNAc(b1-2)Man(a1-3)]Man(b1-4)GlcNAc(b1-4)GlcNAc
Procedure, shortened: as §1

[18] = molecular target: Neu5Ac(a2-6)Gal(b1-4)GlcNAc(b1-3)Gal(b1-4)GlcNAc(b1-3)Gal(b1-4)GlcNAc(b1-2)Man(a1-3)[Neu5Ac(a2-6)Gal(b1-4)GlcNAc(b1-3)Gal(b1-4)GlcNAc(b1-3)Gal(b1-4)GlcNAc(b1-2)Man(a1-6)]GalNAc
Procedure, shortened: as §1

[19] = molecular target: Neu5Ac(a2-6)Gal(b1-4)GlcNAc(b1-3)Gal(b1-4)[Fuc(a1-3)]GlcNAc(b1-3)Gal(b1-4)[Fuc(a1-3)]GlcNAc
Procedure, shortened: as §1

[20] = molecular target: Neu5Ac(a2-8)Neu5Ac(a2-3)Gal(b1-4)Glc
Procedure, shortened: as §1

[21] = molecular target: Neu5Gc(a2-3)Gal(b1-3)[Fuc(a1-4)]GlcNAc
Procedure, shortened: as §1

[22] = molecular target: Neu5Gc(b2-6)Gal(b1-4)GlcNAc
Procedure, shortened: as §1

B1: SP15308C-bot-338-23-338 (Bacteroides ovatus) (protein)
chain: DEWTDEQFKQLISFKTQPGGWGVTDVHVRYANSAKYTYNLPVLVSGSTDNTDDRLVSFSLRDDTLDILNFEKFGNRPELYFRELPQKYYSFPKELTIPAGQSHALLPIEFSLDGLDDSQKWALPLKVCEDANGTYAVNPRKYYRTAVLRPILFNEFSGRFSGSSLLGTMAGESDIKFSSTEIKLNVVTDSIVFFYAGQRTEDYEDRINYKVFLQFTGDKVDSKKDLYKMKIWAENEKLKFNSYSTPTYKVSSEMDATKTYLKHTYIVISDIDFDFVDYTSVPNYEIEYNMKGGLSVSRDLDTRKPDEDQGSDSKWW
glycan array binding signal (z-score) [1]: -0.931
glycan array binding signal (z-score) [2]: -0.818
glycan array binding signal (z-score) (GlcNAc(b1-3)Gal): -0.756
glycan array binding signal (z-score) [3]: 0.124
glycan array binding signal (z-score) [4]: 2.87
glycan array binding signal (z-score) [5]: -0.205
glycan array binding signal (z-score) [6]: -0.098
glycan array binding signal (z-score) [7]: -0.182
glycan array binding signal (z-score) (Man(a1-2)Man(a1-3)Man): 0.722
glycan array binding signal (z-score) [8]: -0.109
glycan array binding signal (z-score) [9]: 0.294
glycan array binding signal (z-score) (MurNAc(b1-4)GlcNAc): -0.64
glycan array binding signal (z-score) [10]: -0.025
glycan array binding signal (z-score) [11]: 0.382
glycan array binding signal (z-score) [12]: 0.621
glycan array binding signal (z-score) [13]: -0.252
glycan array binding signal (z-score) [14]: -0.739
glycan array binding signal (z-score) [15]: 3.23
glycan array binding signal (z-score) [16]: -0.753
glycan array binding signal (z-score) [17]: -0.62
glycan array binding signal (z-score) [18]: 2.46
glycan array binding signal (z-score) [19]: -0.639
glycan array binding signal (z-score) [20]: -0.032
glycan array binding signal (z-score) [21]: 0.492
glycan array binding signal (z-score) [22]: 0.812

— the supplement of paper PMC8728848
